Data reported in PubChem BioAssay AID720582 (The Scripps Research Institute Molecular Screening Center, 2013).
Among all 370,000 compounds or so, about 2,300 (0.62%) were called active. The full list was thinned out, with actives kept by preference. Values without a mark were called inactive.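 How the source made its calls: active means inhibition above a per-campaign cutoff equal to the mean of compounds falling between control-based bounds plus 3 SD (cut at about 20% in these data); inactive means the rest.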

Target: Disintegrin and metalloproteinase domain-containing protein 10 (Homo sapiens) (UniProt O14672)
Sequence (O14672 214-748 limits assumed): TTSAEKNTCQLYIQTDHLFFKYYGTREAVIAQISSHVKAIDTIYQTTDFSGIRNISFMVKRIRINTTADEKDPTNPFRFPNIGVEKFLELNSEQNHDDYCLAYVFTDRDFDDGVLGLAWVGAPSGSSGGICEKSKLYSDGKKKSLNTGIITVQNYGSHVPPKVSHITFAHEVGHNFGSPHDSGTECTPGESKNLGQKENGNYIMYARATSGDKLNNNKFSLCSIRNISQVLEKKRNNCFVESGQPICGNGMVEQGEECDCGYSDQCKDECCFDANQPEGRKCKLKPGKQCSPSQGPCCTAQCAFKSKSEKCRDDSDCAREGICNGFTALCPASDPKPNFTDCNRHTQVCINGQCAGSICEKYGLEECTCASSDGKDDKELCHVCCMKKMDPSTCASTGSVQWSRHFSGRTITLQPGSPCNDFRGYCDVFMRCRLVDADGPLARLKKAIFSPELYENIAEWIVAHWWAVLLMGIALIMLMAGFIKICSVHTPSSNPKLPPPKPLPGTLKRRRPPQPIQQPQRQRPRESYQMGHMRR
Test: blockers of ADAM10 peptide cleavage – biochemical, QFRET, HTS, primary screen (AID 720582);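 further: 0% = DMSO wells while the 100% control is not disclosed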
Conditions: recombinant ADAM10, EDANS/DABCYL FRET peptide cleavage, 3 h; at 7 µM; active compounds read high

Q: Which inhibition does the source give for CCCC(=O)Nc1cccc(NC(=S)NC(=O)C(C)Oc2ccc(Cl)cc2Cl)c1 (stereo not drawn) here?
A: 6.41%

Q: With COc1ccc(N2C(=O)C(CC(=O)Nc3ccccc3)N(Cc3ccc(OC)c(OC)c3)C2=O)cc1 (stereo not drawn) as the molecule, how does the inhibition read?
A: 0.53%

Q: How did the inhibition turn out when CCCCCN1CCCCC(NC(=O)C(C)CCC)C1=O (stereo not drawn) was run?
A: -6.07%

Q: COC(CNC(=O)[C@H](Cc1ccccc1)NC1(C(=O)NC2CCCCC2)CCCCC1)OC was tested. Which inhibition did it give?
A: 4.93%

Q: COc1cccc(CNC(C)C(=O)Nc2ccc(S(=O)(=O)N3CCCC3)cc2)c1 (stereo not drawn) was tested. Which inhibition did it give?
A: -0.95%

Q: Which inhibition does the source give for CCOc1ccc(Br)cc1S(=O)(=O)Nc1ccc(C(=O)OC(C)C(=O)N(C)c2ccccc2)cc1 (stereo not drawn) here?
A: 22.5% (active)

Q: CCC(=O)c1c(CC)c2n3c1=CC[C@H]3CC(Br)C=2 (stereo partly drawn) was tested. Which inhibition did it give?
A: -7.64%

Q: Which inhibition does the source give for CN(CCO)c1cccc2c1S(=O)(=O)N(Cc1cn(Cc3ccc(C(F)(F)F)cc3)nn1)Cc1ccccc1O2 here?
A: -6.76%

Q: c1cncc(CNc2ccnc(-c3ccc4c(c3)OCO4)n2)c1 was tested. Which inhibition did it give?
A: -4.61%

Q: Which inhibition does the source give for COc1ccc(Cl)cc1NC(=O)CN(C)C(=O)CNC(=O)C12CC3CC(CC(C3)C1)C2 here?
A: 0.24%

Q: How did the inhibition turn out when COC(=O)c1cccc(Cn2ccc3ccc(-c4ccc5ccn(C(=O)c6ccccc6C)c5c4)cc32)c1 was run?
A: -41.7%

Q: O=C(CCCCCN1C(=O)C2C3C=CC(C3)C2C1=O)Nc1ccccc1 (stereo not drawn) was tested. Which inhibition did it give?
A: 1.21%

Q: FC(F)(F)c1cccc(NC(=S)OC2CCC23CCC(c2ccccc2)CC3)c1 (stereo not drawn) was tested. Which inhibition did it give?
A: 10.3%

Q: For Cc1ccc(Cn2cc(CN3[C@@H](C)COc4cc(Br)ccc4S3(=O)=O)nn2)cc1, which inhibition is on record?
A: -3.91%

Q: How did the inhibition turn out when CC1(C)C=Cc2c(ccc3c2OC[C@@H](c2ccc(O)cc2O)C3)O1 was run?
A: 26.4% (active)

Q: How did the inhibition turn out when COc1cc(COCC(O)CN2CCN(Cc3ccc4c(c3)OCO4)CC2)cc(OC)c1OC (stereo not drawn) was run?
A: -2.3%

Q: For O=C(CCNS(=O)(=O)c1ccccc1C(F)(F)F)NCc1ccc2c(c1)OCO2, which inhibition is on record?
A: 4.73%

Q: For O=C(OCC(O)C(O)COC(=O)c1ccccc1)c1ccccc1 (stereo not drawn), which inhibition is on record?
A: -1.65%

Q: Which inhibition does the source give for C[C@H]1[C@H](NC(=O)c2cccc(N(C)C)c2)CC[C@@]23CCCN2C(=O)CCC[C@@H]13 here?
A: -106%

Q: How did the inhibition turn out when O=C(C[C@H]1C(=O)N(c2ccc(F)c(F)c2)C[C@@H]1Cc1ccccc1)Nc1ccccc1 was run?
A: 23.2% (active)

Q: Which inhibition does the source give for O=C(/C=C/c1ccc(F)cc1)NC(=S)NNC(=O)c1cccnc1 here?
A: 22.8% (active)

Q: With Cc1ccc(CC2(C)C(=O)Nc3ccc(OC(F)(F)F)cc32)cc1 (stereo not drawn) as the molecule, how does the inhibition read?
A: 5.38%

Q: For COc1ccc(Cl)cc1NC(=O)COC(=O)C(CC(C)C)N1C(=O)C2CC=CCC2C1=O (stereo not drawn), which inhibition is on record?
A: 28% (active)

Q: For Cc1cc(C)nc(NC(=S)N2CCN(c3ccc(C(F)(F)F)cn3)CC2)c1, which inhibition is on record?
A: -0.75%

Q: For CC(C)C(C#CC1CC1)N(Cc1ccc2c(c1)OCO2)C(N)=NC(=O)/C=C/c1cccc(C(F)(F)F)c1 (stereo not drawn), which inhibition is on record?
A: -4.29%

Q: How did the inhibition turn out when C=CCOc1ccc(/C=N/n2cncn2)cc1OC was run?
A: -13.5%

Q: For O=C(NCc1ccccc1)c1onc(CSc2nc3ccccc3[nH]2)c1C(=O)NCc1ccccc1, which inhibition is on record?
A: 23.5% (active)

Q: CC1=C(C(=O)N2CCOCC2)CC(CC(=O)NCc2cccs2)C(=O)N1CCCN1CCCC1=O (stereo not drawn) was tested. Which inhibition did it give?
A: -13.7%

Q: With COc1cccc(/C=C2\CC3(OC(C)=O)CCCN2C3)c1 (stereo not drawn) as the molecule, how does the inhibition read?
A: 3.53%

Q: Which inhibition does the source give for COc1ccc(-n2c(SCC(=O)NC3CCCC3)nnc2-c2ccncc2)cc1 here?
A: -6.99%

Q: Nn1c(SCC(=O)Nc2cccc3ccccc23)nnc1-c1cc(-c2ccc(F)cc2)n[nH]1 was tested. Which inhibition did it give?
A: -0.59%

Q: For CC(C)N1CCCCC(NC(=O)C(C)(C)C)C1=O (stereo not drawn), which inhibition is on record?
A: -0.89%

Q: CC(C)CNc1cccc2c1S(=O)(=O)N(Cc1cn(Cc3ccccc3C(F)(F)F)nn1)Cc1ccccc1O2 was tested. Which inhibition did it give?
A: -26.5%

Q: O=C(CN(CC1CCCO1)C(=O)CNS(=O)(=O)c1ccc(Cl)cc1)NCc1ccccc1 (stereo not drawn) was tested. Which inhibition did it give?
A: 3.32%

Q: Which inhibition does the source give for COc1ccc(C(=O)OCCN(C)C2CN(Cc3cn(Cc4cccc(C)c4)nn3)S(=O)(=O)C2)cc1OC (stereo not drawn) here?
A: 2.95%

Q: O=C(CSc1nnc(-c2ccccn2)n1-c1ccccc1)Nc1ccc2cn[nH]c2c1 was tested. Which inhibition did it give?
A: 1.78%

Q: For C=CCN1C(C(=O)OC)CN(Cc2cn(Cc3ccccc3)nn2)CCS1(=O)=O (stereo not drawn), which inhibition is on record?
A: 2.91%

Q: How did the inhibition turn out when COc1ccc(S(=O)(=O)N2CCN(C(C)C(=O)Nc3ccc(C(C)C)cc3)CC2)cc1 (stereo not drawn) was run?
A: 26.6% (active)

Q: For O=C(CNC(=O)c1ccc(Cl)cc1Cl)NCC(=O)Nc1ccccc1N1CCOCC1, which inhibition is on record?
A: 83.6% (active)

Q: For CC(CCN1CCC(C(O)(c2ccccc2)c2ccccc2)CC1)Oc1ccc(C(F)(F)F)cc1 (stereo not drawn), which inhibition is on record?
A: 5.96%

Q: With CCCCc1c(-c2ccc(Cl)cc2)ncn1CCc1ccccc1OC as the molecule, how does the inhibition read?
A: -7.93%

Q: For O=C(CNCc1ccc(F)cc1)Nc1ccccc1-c1ccccc1, which inhibition is on record?
A: 4.85%

Q: How did the inhibition turn out when CN(C)S(=O)(=O)c1cccc(NC(=O)COC(=O)C2(c3ccccc3F)CCCC2)c1 was run?
A: 27.6% (active)

Q: For CCOc1cc(/C=N/NC(=O)c2cc(-c3ccccc3)nc3ccccc23)ccc1O, which inhibition is on record?
A: 22.1% (active)

Q: Cn1c(CNc2nc(-c3ccccc3)cs2)nnc1SCC(=O)c1ccccc1 was tested. Which inhibition did it give?
A: 35% (active)

Q: With O=S1(=O)c2c(cccc2N2CCSCC2)Oc2ccccc2CN1Cc1cn(Cc2ccc(F)cc2)nn1 as the molecule, how does the inhibition read?
A: -1.57%

Q: How did the inhibition turn out when COc1cccc(CNC(=O)CCC2CCCN(Cc3ccc(OC(F)F)cc3)C2)c1 (stereo not drawn) was run?
A: -2.49%

Q: With COc1cccc(CNC(=O)CNS(=O)(=O)c2ccc3nc(C)sc3c2)c1OC as the molecule, how does the inhibition read?
A: 4.07%

Q: Which inhibition does the source give for COc1ccc(C2=NN(C(=O)CSc3nc(=O)n4ccc(C)cc4n3)C(c3ccc(C)cc3)C2)cc1 (stereo not drawn) here?
A: -4.74%

Q: Which inhibition does the source give for COc1ccnc(NC(=S)N2CCN(c3ncc(C(F)(F)F)cc3Cl)CC2)c1 here?
A: -1.47%

Q: COc1ccc(/C=C/C(=O)OCC(=O)N2CCN(S(=O)(=O)c3ccc(C)cc3C)CC2)cc1OC was tested. Which inhibition did it give?
A: -21.9%

Q: For CCS(=O)(=O)Nc1ccc(C2=NN(S(=O)(=O)c3ccc(F)cc3)C(c3ccco3)C2)cc1 (stereo not drawn), which inhibition is on record?
A: 4.53%

Q: For Cc1ccc(OCc2nnc(SC/C=C/c3ccccc3)n2Cc2ccco2)cc1, which inhibition is on record?
A: 21.3% (active)

Q: With Cc1ccc(NC(=O)COC(=O)CNC(=O)c2ccc(Cl)cc2Cl)cc1S(=O)(=O)N1CCOCC1 as the molecule, how does the inhibition read?
A: 7.22%

Q: With CC(=O)Nc1ccc(OC[C@@H](O)CN2CCC(C(O)(c3ccccc3)c3ccccc3)CC2)cc1 as the molecule, how does the inhibition read?
A: 4.68%

Q: Which inhibition does the source give for Cc1ccc(-c2nc(C3CCCN(S(=O)(=O)c4ccc(Br)s4)C3)no2)cc1 (stereo not drawn) here?
A: -6.94%

Q: How did the inhibition turn out when Cc1csc(NC(=S)Nc2cccc(Cl)c2)n1 was run?
A: 23.1% (active)

Q: Which inhibition does the source give for O=C(c1cccc(C(F)(F)F)c1)N1CC[C@H]2[C@H](CCCN2Cc2cc(F)cc(F)c2)C1 here?
A: -2.92%
